The text below walks through data of PubChem BioAssay (NCI).

Compounds without any hit were thinned out: in the full panel of roughly 83,000, 20% have a hit.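 Compound tested at a single concentration for 48 hours in 96-well plates; a percent growth value below 10 was scored as active.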 Unmarked numbers belong to inactive results. Calls of active or inactive are those of the source.

Some test systems named below: SR leukemia; RPMI-8226 leukemia; OVCAR-8 ovarian; OVCAR-5 ovarian; OVCAR-4 ovarian; SK-OV-3 ovarian; IGROV1 ovarian; OVCAR-3 ovarian; HS 578T breast; NCI/ADR-RES ovarian; T-47D breast; BT-549 breast; MDA-MB-435 melanoma; SW-620 colon; MCF7 breast; HCT-116 colon; HCC-2998 colon; KM12 colon.
What all share (assay): NCI-60 one-dose screen, 48 h (100 = growth as untreated, 0 = no growth, -100 = all killed)
What all share (settings): 10 µM unless noted

In the case of `CCN(CC)CCOc1ccc(C(=O)/C=C\c2ccc(Cl)cc2Cl)cc1`, the growth in the experiment with SR leukemia was -15.4% (active); with RPMI-8226 leukemia, -23.9% (active); in the experiment with OVCAR-8 ovarian, 53.3%; with OVCAR-5 ovarian it was 68%; in the experiment with OVCAR-4 ovarian, 52.6%; in the experiment on SK-OV-3 ovarian it was 43.2%. The growth in the experiment with IGROV1 ovarian is 32.2%; in the experiment with OVCAR-3 ovarian, 9.56% (active); with HS 578T breast it was 66.2%; with NCI/ADR-RES ovarian, 49.9%; in the experiment on T-47D breast, 29.9%; in the experiment on BT-549 breast, 31.6%. In addition, the growth in the experiment with MDA-MB-435 melanoma was 27.3%; in the experiment with SW-620 colon it was -55.1% (active); in the experiment on MCF7 breast it was -48.1% (active); in the experiment on HCT-116 colon it was -90.2% (active); in the experiment with HCC-2998 colon, 24.2%; with KM12 colon it was -43.2% (active).

As to `COc1ccc(Nc2ncc(C#N)c(NCCCNC(=O)C3CCC3)n2)cc1`, the growth was 46.3% in the experiment on SR leukemia; 85.8% in the experiment on RPMI-8226 leukemia; 64% in the experiment with OVCAR-8 ovarian; 79.6% with OVCAR-5 ovarian; 77.7% in the experiment on OVCAR-4 ovarian; 77.6% in the experiment with SK-OV-3 ovarian. Further, the growth was 54.4% with IGROV1 ovarian; 70.2% in the experiment with OVCAR-3 ovarian; 47.7% in the experiment with HS 578T breast; 83.1% in the experiment with NCI/ADR-RES ovarian; 109% in the experiment on T-47D breast; 70.6% in the experiment with BT-549 breast. Besides, the growth in the experiment on MDA-MB-435 melanoma is 68.5%; with SW-620 colon, 41.5%; in the experiment on MCF7 breast, 63.7%; with HCT-116 colon, 50.1%; in the experiment with HCC-2998 colon, 97.2%; in the experiment on KM12 colon, 64.2%.

Consider `COc1ccc(C2CC(n3ccnc3)c3cc(OC)c(OC)c(OC)c32)cc1O` (configuration not stated), for which the growth with SR leukemia was 35.4%; with RPMI-8226 leukemia, 94.6%; with OVCAR-8 ovarian it was 89.2%; with OVCAR-5 ovarian, 107%; with OVCAR-4 ovarian, 100%; with SK-OV-3 ovarian, 86.3%. Besides, the growth in the experiment on IGROV1 ovarian is 82.4%; with OVCAR-3 ovarian, 57.1%; in the experiment on HS 578T breast it was 85.4%; in the experiment on NCI/ADR-RES ovarian, 93.9%; with T-47D breast, 94.3%; with BT-549 breast, 90.4%. Besides, the growth in the experiment with MDA-MB-435 melanoma was 5% (active); in the experiment on SW-620 colon, 62.5%; with MCF7 breast, 44.8%; in the experiment with HCT-116 colon it was 81.1%; in the experiment on HCC-2998 colon, 99.2%; in the experiment on KM12 colon, 50.6%.

With `C=C1C(=O)O[C@@H]2C3C(=C(C)CC[C@@H]12)CC1O[C@]13C` (some centres not stated), the growth was 38.4% [6.75 µM] with SR leukemia; 43.8% [6.75 µM] with RPMI-8226 leukemia; 83.5% [6.75 µM] with OVCAR-8 ovarian; 108% [6.75 µM] in the experiment with OVCAR-5 ovarian; 93.4% [6.75 µM] with OVCAR-4 ovarian; 118% [6.75 µM] in the experiment on SK-OV-3 ovarian. For the same compound, the growth was 99.4% [6.75 µM] in the experiment on IGROV1 ovarian; 75.8% [6.75 µM] in the experiment on OVCAR-3 ovarian; 90.4% [6.75 µM] with HS 578T breast; 98.1% [6.75 µM] in the experiment on NCI/ADR-RES ovarian; 56.8% [6.75 µM] in the experiment on T-47D breast; 76.3% [6.75 µM] in the experiment on BT-549 breast. Further, the growth in the experiment with MDA-MB-435 melanoma is 75.5% [6.75 µM]; in the experiment on SW-620 colon, 71.8% [6.75 µM]; in the experiment with MCF7 breast, 44.2% [6.75 µM]; in the experiment on HCT-116 colon, 46.1% [6.75 µM]; in the experiment on HCC-2998 colon it was 108% [6.75 µM]; in the experiment with KM12 colon it was 102% [6.75 µM].
